Assay outcomes: PubChem, National Center for Advancing Translational Sciences (NCATS)
p53 reactivation: re-activators of mutant p53. 320,000 tested, 0.063% active. H1299 p53-A138V BP100-luciferase reporter, luminescence, 24 h. Potency, µM (doses to about 92.2 µM), most hits filed as activators; also: nearly all actives have a fitted effect of over 45% in size
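p53-null H1299 cells stably carrying temperature-sensitive p53-A138V and a BP100-luciferase reporter were pinned with compounds (4-point, 1:5 series) and held 24 hrs at 37 deg C. Luminescence was read 10 min after detection reagent.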
ELG1 genotoxic: inducers of genotoxicity in HEK293T ELG1-luciferase cells. Potency, µM (top dose mostly 46 µM), most hits filed as activators. 330,000 tested, 1.3% active. AID 504466. HEK293T ELG1-luciferase reporter, luminescence, 16 h; also: nearly all actives have a fitted effect of over 60% in size
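Quantitative HTS format in 1536-well plates. HEK293T ELG1-luciferase reporter cells receive test compound and are incubated 16 hr at 37 °C, 5% CO2; ONE-Glo added, 30 min room temperature, then luminescence read.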
NPC1 promoter act: activators of NPC1 promoter; Huh7 NPC1 promoter luciferase reporter, 24 h; Potency, µM (series often up to 9.22 µM), hits mostly activators; 320,000 tested, 2.4% active; also: nearly all actives have a fitted effect of over 60% in size
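In 1536-well qHTS, Huh7 cells harboring an NPC1 promoter–luciferase construct received compound for 24 h; activation was quantified by luminescence following luciferase reagent addition.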
FLuc modulator: inhibits or activates purified firefly luciferase, miR-21 counter-screen. P08659. Potency, µM (doses to about 57.5 µM), actives largely listed as inhibitors. purified FLuc, Km substrates, luminescence inhibition. 360,000 tested, 6.9% active. AID 588342; also: nearly all actives have a fitted effect of over 55% in size
Target sequence (P08659 whole entry, looked up): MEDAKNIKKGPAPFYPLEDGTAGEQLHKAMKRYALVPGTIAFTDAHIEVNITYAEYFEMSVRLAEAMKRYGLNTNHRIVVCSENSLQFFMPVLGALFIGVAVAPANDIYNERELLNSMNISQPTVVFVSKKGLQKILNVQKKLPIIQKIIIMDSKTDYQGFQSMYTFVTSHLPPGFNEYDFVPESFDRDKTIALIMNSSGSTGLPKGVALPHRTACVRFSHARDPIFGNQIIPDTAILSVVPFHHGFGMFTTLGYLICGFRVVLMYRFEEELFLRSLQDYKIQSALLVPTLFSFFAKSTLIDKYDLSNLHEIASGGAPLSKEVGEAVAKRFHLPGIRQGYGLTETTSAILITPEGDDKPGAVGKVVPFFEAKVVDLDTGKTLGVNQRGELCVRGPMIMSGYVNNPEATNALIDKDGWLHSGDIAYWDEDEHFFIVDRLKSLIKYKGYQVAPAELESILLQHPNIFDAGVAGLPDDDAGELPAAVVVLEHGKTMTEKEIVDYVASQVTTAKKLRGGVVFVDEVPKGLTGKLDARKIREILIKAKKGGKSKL
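Purified P. pyralis luciferase, 10 nM final, with Km-level 10 uM D-luciferin and 10 uM ATP in 50 mM Tris acetate pH 7.5, 10 mM Mg acetate, 0.01% Tween-20, 0.05% BSA; 6-point qHTS titration about 60 µM downward; luminescence read.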
SMN2 splice up: SMN2 splice variant enhancement; HEK293 SMN2-luciferase splicing reporter, luminescence, 30-36 h; Potency, µM (highest dose often 46.1 µM), most hits filed as activators; 210,000 tested, 2.8% active; also: nearly all actives have a fitted effect of over 55% in size
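HEK293 cells carry an SMN2 minigene-luciferase reporter in which exon 7 inclusion puts luciferase in frame. Cells were seeded at 2000 cells/well, attached for 10-12 hours, then exposed to compounds for 30-36 hours at 37C before ONE-Glo luminescence.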
Rab9 prom act: activators of Rab9 promoter. Potency, µM (series often up to 9.22 µM), usual class: activators. 320,000 tested, 2.8% active. Huh7 Rab9 promoter-luciferase reporter, luminescence, 24 h; also: nearly all actives have a fitted effect of over 60% in size
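Huh7 cells stably carrying Rab9 promoter–luciferase reporter, plated 1500 cells/well, compound added after 2 h and incubated 24 h at 37 °C; luciferase luminescence then read after 10 min with detection reagent.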
A number is an active result; - = inactive; ? = inconclusive; . = no result shown; [ ] = dose if it differs, or a comment. Sampled rows, rich in hits. Any-hit rate of the full collection: about 7.4%. Calls follow the shape of the dose curve; as a rule, active = well fitted curve in the direction sought with a large enough effect; inconclusive = small, poorly fitted or top-dose-only effect, or another doubt; inactive = no such curve, though single readings can be large; an effect the other way counts as inactive or inconclusive.

SMILES	p53 reactivation	ELG1 genotoxic	NPC1 promoter act	FLuc modulator	SMN2 splice up	Rab9 prom act
COc1ccc(CN=C(C)c2c(C(F)(F)F)[nH]n(-c3nc4ccccc4s3)c2=O)cc1	?	15µM	?	6.7µM	-	4µM
COc1cccc(OC)c1C(=O)Nc1nc(COc2ccccc2)cs1	-	-	-	?	-	-
CCc1ccc(C2=CC(c3c(F)cccc3Cl)n3c(nc4ccccc43)N2)cc1 (centres undefined)	.	.	.	19µM	.	.
O=C(CN1C(=O)C2C3CC(C(Br)C3Br)C2C1=O)N1CCN(Cc2ccccc2)CC1 (centres undefined)	-	-	-	-	.	-
C/C(=N\NC(=O)COc1ccc(C)cc1C(C)C)c1cc2ccccc2o1	?	-	-	3.38µM	12.6µM	-
CCOc1ccc(NC(=O)Nc2nc3ccc(S(C)(=O)=O)cc3s2)cc1	-	-	-	-	.	-
CCn1cc(C(=O)N[C@H](C(=O)NCCN2CCOCC2)C(C)C)c(=O)c2cc3c(cc21)OCO3	-	-	-	-	.	-
O=C(N/N=C/c1cc(Br)cs1)c1ccccc1[N+](=O)[O-]	-	-	-	-	-	-
CN(C)c1ccc(/C=c2\sc3n(c2=O)CCCN=3)cc1	-	?	0.4µM	0.24µM	1.6µM	0.32µM
CC1C(=O)N2CCCc3cc(NC(=O)C(=O)NCc4cccnc4)cc1c32 (centres undefined)	-	?	-	-	.	-
O=C(Oc1ccccc1)N1CCC2(CC1)CCN(c1cccc(-c3ccccc3)c1)CC2	.	.	.	.	-	.
O=C(c1ccccc1)c1ccc(OC(=O)N2CCOCC2)cc1	-	-	-	-	-	-
COc1cccc2sc(Nc3nc(-c4ccccn4)cs3)nc12	25µM	-	-	12µM	.	?
CCOC(=O)c1ccccc1NC(=O)c1sc2ncn(CC)c(=O)c2c1C	.	.	.	-	-	.
Cc1c(NC(=O)c2ncn[nH]2)cccc1-c1nc2ccccc2s1	-	-	-	4.26µM	-	-
Cc1ccc(-c2nc3ccccc3[nH]2)cc1NC(=S)NC(=O)c1ccccc1Br	-	-	-	5.4µM	-	-
COC(=O)c1ccc(-c2nc3ccc(C)cc3o2)cc1	-	?	?	1.2µM	4.5µM	?
COc1ccc(-c2cc(NCc3ccc(C)cc3)n3cnnc3n2)cc1	.	.	.	-	-	.
COc1ccc2c(c1)CCc1c-2n[nH]c1C(=O)NCCC(C)C	?	2.6µM	1µM	1.3µM	.	0.79µM
COc1ccc(/C=N/NC(=O)c2ccc(O)cc2O)cc1CSc1ccccn1	-	-	-	27µM	-	-
O=C(NCCCn1ccnc1)c1cc2ccccc2oc1=O	-	-	-	-	-	-
O=C(OCC(=O)c1ccc[nH]1)C1=COCCO1	?	-	-	-	.	-
O=C(C1COc2ccccc2O1)N1CCN(c2nc3c(F)cccc3s2)CC1 (centres undefined)	.	.	.	-	.	.
CC(/C=N/NC(=O)c1ccccc1F)=C\c1ccccc1	?	?	1.1µM	3.4µM	.	1.1µM
NC(=O)c1ccccc1C[C@H](C(=O)O)N1C(=O)c2ccc(C(=O)O)cc2C1=O	.	.	-	-	.	-
SMILES	p53 reactivation	ELG1 genotoxic	NPC1 promoter act	FLuc modulator	SMN2 splice up	Rab9 prom act
COc1ccc(NCc2cc3cc4c(cc3n(CC(=O)Nc3ccc(C)cc3)c2=O)OCO4)cc1	.	.	.	-	.	.
COc1cn(-c2ccccc2)nc1C(=O)Nc1ccccc1	-	-	?	13µM	.	?
Cc1oc(-c2ccccc2)cc1C(=O)Nc1ccc(N(C)C)cc1	-	-	-	13.5µM	-	-
O=C(CNC(=O)c1ccccc1Cl)c1ccccc1	-	9.2µM	2.8µM	11µM	.	0.4µM
CCn1c(C)cc(C(=O)CN2C(=O)c3ccccc3S2(=O)=O)c1C	-	-	?	.	.	?
Clc1ccc(/C=C/c2nc3ccccc3[nH]2)c(Cl)c1	-	?	0.71µM	0.067µM	0.56µM	0.4µM
O=C(Nc1ccc(SC(F)F)cc1)c1ccc(F)cc1	-	?	2.2µM	8.5µM	11µM	1.3µM
O=C(Nc1ccc(Cl)cc1)N1CCC(CN2CCCCCC2)CC1	.	.	.	-	.	.
Cc1cc(NC(=O)CSc2cn(CCNC(=O)c3ccc(F)cc3)c3ccccc23)no1	-	-	-	16.9µM	-	-
Cc1c(/C(O)=C2/C(=O)C(=O)N(Cc3cccnc3)C2c2ccccn2)cnn1-c1ccccc1 (centres undefined)	-	?	-	15µM	-	-
CCOc1ccc(/C=C2\SC(=S)NC2=O)cc1OC	-	-	-	12µM	.	-
COc1ccccc1N1CCN(C2CCCN(C(=O)CCC(C)=O)C2)CC1 (centres undefined)	.	-	-	-	.	-
OCCN1CCN(CCCc2c3c(cc4c2CCC4)CCC3)CC1	-	-	-	-	-	-
N#Cc1ccc(CN2CCC3(CC2)CCN(C(=O)c2cc(C(F)(F)F)cc(C(F)(F)F)c2)CC3)cc1	.	.	.	.	-	.
Cc1cccc(Cn2c(=O)n(CCCC(=O)NCc3ccccc3Cl)c(=O)c3ccccc32)c1	.	.	.	-	-	.
COc1cccc(NC(=O)c2cccc(C(=O)Nc3cccc(OC)c3)c2)c1	.	-	-	-	.	-
CCC(=O)N/N=C/c1ccc(-c2ccc(Cl)cc2)o1	-	-	-	15µM	.	-
CCOc1ccc(S(=O)(=O)Nc2nc3ccc(OC)cc3s2)cc1	-	-	-	-	-	-
CCOC(=O)N1CCN(C(=O)c2ccccc2NC(=O)COc2ccccc2)CC1	-	-	-	-	.	-
